In the library only some 1.5% were active in any assay of this set; here they are far more common.
Giardia kill – Small Molecules that selectively kill Giardia lamblia: qHTS; hit rate 0.15% among 340,000; Giardia lamblia trophozoite viability; activity change, % at 7.66 µM, hits read low; AID 540267, 2011; in the data active means activity change below about -80%; inconclusive means between about -30% and that limit;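 further: parasites exposed to compound for two days anaerobically before the ATP read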
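Viability, read as ATP luminescence: trophozoites at 100 cells/well, compound added, 48 hrs anaerobic at 37 deg C, then 15-30 min room-temperature development before reading.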
PI4K2A block – qHTS for small molecular inhibitors of PI4K2A; Phosphatidylinositol 4-kinase type 2-alpha (Homo sapiens), Q9BTU6; purified PI4K2A, ADP-Glo luminescence, 1 h; active compounds read low; activity change, negative = inhibition, % at 76.9 µM; hit rate 0.13% among 420,000; in the data active means activity change below about -50%; inconclusive means mostly about -30% to -49%;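 further: -100% = wells without enzyme as full effect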
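PI4K2A activity was measured by ADP-Glo luminescence: enzyme (4 ug/mL stock) and phosphatidylinositol (1.2 mM stock) in Tris pH 7.5/MgCl2/EGTA/Triton X-100 buffer were reacted with ATP (300 microM stock) for one hour at ambient temperature.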
TrxR1 inh – qHTS Assay for Inhibitors of Mammalian Selenoprotein Thioredoxin Reductase 1 (TrxR1): qHTS. hit rate 1% among 390,000. Potency, µM (doses to about 114 µM), for the others: at the top dose activity change, negative = inhibition, most hits filed as inhibitors. Thioredoxin reductase 1, cytoplasmic (Rattus norvegicus), O89049. recombinant rTrxR1, NADPH fluorescence consumption, selenite substrate; further: potency means the concentration at half of the fitted maximal effect; nearly all actives have a fitted effect of over 65% in size
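Rat TrxR1 (90 nM in the dispensed reagent) was pre-reduced with 400 uM NADPH for 5 min at room temperature, then incubated with compound for 15 min. After 400 uM selenite was added, NADPH fluorescence (Ex 340/Em 450 nm) was followed for 8 min.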
Coupling enz – qHTS Assay for Inhibitors of Fructose-1,6-bisphosphate Aldolase from Giardia Lamblia: Coupling assay counterscreen; hit rate 0.67% among 290,000; activity change, negative = inhibition, % at 58.2 µM, hits read low; coupling enzyme system counterscreen, AmpLite Red fluorescence; in the data active means activity change below about -30%
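First, compound is pin-transferred into glyceraldehyde-3-phosphate coupling-enzyme reagent at 57.5 uM final and held 10 min at RT. Next, substrate, coupling system and AmpLite Red are added. After 20 min RT, fluorescence (525/598 nm) is read.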
GALK inh – qHTS Assay for Inhibitors of Human Galactokinase (GALK); Potency, µM (series often up to 57.5 µM), for inactives: at the highest dose activity change, negative = inhibition, actives largely listed as inhibitors; Purified GALK, Kinase-Glo residual ATP luminescence; hit rate 0.007% among 270,000; P51570; further: potency means the concentration at half of the fitted maximal effect
Target sequence (P51570 whole entry, looked up): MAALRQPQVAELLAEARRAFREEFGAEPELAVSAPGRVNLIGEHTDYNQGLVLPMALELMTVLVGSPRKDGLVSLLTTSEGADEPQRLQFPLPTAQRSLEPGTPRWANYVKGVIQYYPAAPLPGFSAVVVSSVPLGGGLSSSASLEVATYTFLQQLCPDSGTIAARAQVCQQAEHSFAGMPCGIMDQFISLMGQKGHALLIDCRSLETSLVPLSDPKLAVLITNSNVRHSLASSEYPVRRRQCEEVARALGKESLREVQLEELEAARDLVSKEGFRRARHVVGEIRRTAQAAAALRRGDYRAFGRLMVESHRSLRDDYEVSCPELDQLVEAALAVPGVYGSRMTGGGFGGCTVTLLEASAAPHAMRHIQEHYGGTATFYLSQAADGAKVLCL
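Kinase-Glo Plus luminescence measured ATP left after a 1 h room-temperature reaction. The reaction used 5 nM GALK, 100 uM galactose and 35 uM ATP at pH 8.0 (20 mM HEPES, 5 mM MgCl2, 60 mM NaCl, 1 mM DTT, 0.01% BSA).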
TrxR1 substrate – qHTS Assay for Substrates of Mammalian Selenoprotein Thioredoxin Reductase 1 (TrxR1): qHTS; hit rate 0.01% among 390,000; purified TrxR1 substrate turnover, NADPH consumption readout; Potency, µM (titrated, usually from 114 µM), for inactives: top-dose activity change, negative = substrate turnover; Thioredoxin reductase 1, cytoplasmic (Rattus norvegicus), O89049; further: potency means the concentration at half of the fitted maximal effect; nearly all actives have a fitted effect of over 50% in size
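Rat TrxR1, dispensed at 90 nM, was prereduced with 400 uM NADPH (final) for 5 min at ~22 deg C, then incubated with compound 15 min before 400 uM selenite. A first-read NADPH fluorescence drop versus no-compound background flagged substrates.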
Numbers without * were called inactive; ? = inconclusive; . = not tested or not shown; [ ] = dose if it differs, or a comment. Unless noted, the call rests on the fitted dose curve; in most records, active means well fitted curve in the direction sought with a large enough effect; inconclusive means small, poorly fitted or top-dose-only effect, or another doubt; inactive means no such curve, though single readings can be large; an effect the other way counts as inactive or inconclusive. Unless noted, on the % scale 0 is the no-effect control and ±100 the full control effect.

SMILES | Giardia kill | PI4K2A block | TrxR1 inh | Coupling enz | GALK inh | TrxR1 substrate
Oc1ccc2c(c1)C1CCCC1(N1CCOCC1)O2 (centres undefined) | 6.7 | -2.1 | ? | -37.5* | 2.8% | 10.6%
Oc1ccc(CNc2ccccc2Br)c2cccnc12 | . | -4.8 | . | . | . | .
CC(=O)[C@@H]1[C@@H]2C(=O)N(Cc3ccccc3)C(=O)[C@@H]2C2c3ccccc3C=CN21 (some centres undefined) | 4.3 | -25.2 | ? | -33.1* | -6.1% | 5.9%
CN(C)/[N+]([O-])=N\Oc1cc(OC(=O)c2ccc(N)cc2)c([N+](=O)[O-])cc1[N+](=O)[O-] | . | . | -33.2% | . | . | -15.9%
Clc1ccc(/C=C/c2ccnc3ccccc23)c(Cl)c1 | . | . | ? | . | . | -8.0%
CC(C)C(C(=O)O)N1C(=O)/C(=C/c2cccn2C)SC1=S (centres undefined) | -19.5 | -1.8 | 9.5%[57.1 µM] | 7.9 | -3.8% | -24.2%
O=[N+]([O-])c1cc([N+](=O)[O-])c2cc3ccccc3nc2c1 | -21.0 | -3.6 | 44.7µM* | -4.9 | -6.8% | 4.1%
COc1ccc(OC)c(/C=N/NC(=O)CNC(=O)c2cccc3ccccc23)c1 | 2.3 | 1.6 | 191.8% | -33.9* | 1.7% | 202.5%
O=C(O)C1Nc2ccc(Br)cc2C2C=CCC12 (centres undefined) | -12.2 | -9.3 | 20µM* | 0.1 | -0.3% | -0.8%
O=C1CCC=C1C(O)c1ccccc1 (centres undefined) | . | . | . | 1.2 | . | .
Cc1cc(C)nc(Sc2ncnc(N)c2[N+](=O)[O-])n1 | 4.9 | -4.4 | 11.2µM* | 3.3 | 6.0% | 5.8%[57.1 µM]
O=C(COc1ccccc1C(=O)Nc1ccccc1)Nc1cccc([N+](=O)[O-])c1 | . | . | 4.6% | . | . | -3.0%
Cc1csc(/C(=N/OC(=O)c2ccco2)C(N)=O)n1 | -5.5 | 5.6 | 11.2µM* | 1.6 | 1.9% | 4.7%
C=CCN1c2ccccc2[C@]23C[C@@H](C(=O)OC)N(S(=O)(=O)c4c(C)noc4C)C2=NC(C(=O)OC)=C(C(=O)OC)[C@H]13 | . | . | . | 1.5 | . | .
Cc1cccc(NCc2ccc(O)c3ncccc23)c1 | ? | 0.5 | 0.794µM* | -4.7 | 5.6% | 4.1%
CCCC(=O)NC1=C(Cl)C(=O)c2ccccc2C1=O | -12.6 | -11.6 | 0.398µM* | . | . | 1.5%[11.4 µM]
Cc1cc(NC(=O)CSc2nnc(COc3ccccc3)n2Cc2ccco2)no1 | -5.5 | 0.3 | 20.2% | 1.1 | 1.1% | 10.7%
COc1cc2cc(CCOC(=O)c3ccc(C(F)(F)F)cc3)oc(=O)c2cc1OC | -10.1 | -0.7 | 30.7%[57.1 µM] | . | . | 4.0%[57.1 µM]
Cc1cc(F)ccc1S(=O)(=O)NCC(c1ccco1)S(=O)(=O)c1cccs1 (centres undefined) | . | 2.8 | 1.12µM* | . | . | 6.4%[57.1 µM]
Cc1ccc2c(/C=C/c3c[nH]c4ccccc34)ccnc2c1C | . | . | 19.5% | . | . | 2.6%
O=C(N/N=C/c1ccc([N+](=O)[O-])o1)C1CCCC1 | -93.5* | -0.7 | ? | . | 0.4% | -2.8%
Cc1ccccc1OCC(=O)Nc1cc(C)c(O)c(-c2nc3ccccc3o2)c1 | . | . | 24.6% | . | . | 8.8%
Brc1ccc(CNc2nc3ccccc3n2CCN2CCCCC2)cc1 | -83.4* | 6.3 | 23.0% | -1.0 | 9.7% | 5.0%
CCOC(=O)c1ccc(Nc2cnc3ccccc3n2)cc1 | -5.9 | -1.7 | 17.0%[57.1 µM] | -1.3 | 0.4% | 10.8%[57.1 µM]
COc1ccccc1Nc1ccc2c(O)cc(S(=O)(=O)O)cc2c1 | -9.0 | -59.1* | ? | . | . | -1.0%
O=C(CSc1nnc(COc2ccccc2)n1Cc1ccco1)NCc1ccco1 | 13.5 | -24.3 | 11.2µM* | 2.8 | 5.2% | 4.9%
CCS(=O)(=O)c1ncc(Cl)c(C(=O)Nc2ccccc2OC)n1 | -13.6 | -1.1 | ? | -3.5 | 3.8% | 0.7%

Screens: PubChem, National Center for Advancing Translational Sciences (NCATS)
